VACV Venus inh = vaccinia inhibition (Venus reporter); Potency, µM (titrated, usually from 36.5 µM), hits mostly inhibitors; Vaccinia virus Venus reporter expression, fluorescence; 0.46% of 330,000 active; AID 720580; calls by dose curve; tested in A549 cells; note: nearly all actives have a fitted effect of over 30% in size
HCMV antiviral = blocks human cytomegalovirus replication | HFF cells, HCMV-luciferase reporter, 72 h; stronger effect = lower value | AID 1259415 | 4.5% of 410,000 active | activity change, negative = inhibition, % at 57.5 µM; in the data active = activity change below about -60%; inconclusive = no clear call, values can overlap the other calls; inactive = above about -39%
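Compounds were evaluated in HFFs infected with an HCMV luciferase reporter virus (MOI 1 PFU/cell). Luciferase in lysates collected 72 h post infection served as the replication measure.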
Vaccinia mCherry = vaccinia inhibition (mCherry reporter). AID 720579. Potency, µM (doses to about 36.5 µM), most hits filed as inhibitors. 0.63% of 310,000 active. Vaccinia virus mCherry reporter infection, fluorescence; calls by dose curve; tested in A549 cells; note: nearly all actives have a fitted effect of over 35% in size
LASV entry inh = blocks Lassa virus binding to or entry into cells; Lassa virus pseudotype entry inhibition, cell reporter; Potency, µM (series often up to 37.9 µM), actives largely listed as inhibitors; 1.2% of 300,000 active; AID 540256; calls by dose curve; tested in HEK293 cells; note: nearly all actives have a fitted effect of over 50% in size
MARV entry inh = Marburg virus entry inhibition. 1.8% of 300,000 active. Potency, µM (doses to about 37.8 µM), hits mostly inhibitors. AID 540276. Marburg virus pseudotyped entry inhibition, cell reporter; calls by dose curve; tested in HEK293 cells
FMDV inh = foot and mouth disease virus antiviral activity | Potency, µM (highest dose often 57.9 µM), most hits filed as inhibitors | FMDV antiviral cell-based qHTS | 1.2% of 410,000 active; calls by dose curve; tested in HEK293T cells; note: read-out not given here; nearly all actives have a fitted effect of over 45% in size
A number is an active result; . = inactive; ? = inconclusive; / = no result given; + = active, no number; ! = repeats disagree; [ ] = remark or other dose. An excerpt weighted towards active compounds, which were near 6.5% of everything screened.

SMILES	VACV Venus inh	HCMV antiviral	Vaccinia mCherry	LASV entry inh	MARV entry inh	FMDV inh
Cn1c(SCC(=O)N2CC(=O)Nc3ccccc32)nc2ccccc2c1=O	/	.	/	/	/	.
COc1cc(=O)n2c(c1C(=O)N(C)Cc1nonc1C)CCN(Cc1cccc3ccccc13)CC2	.	/	.	/	/	.
CC1=C(C(=O)Nc2cccnc2)C(c2cccc(Br)c2)n2nc(SCc3ccccc3)nc2N1 (stereo not given)	.	.	.	?	.	.
COc1ccc(Cn2c(C(=O)O)c(CNCc3cccs3)c3ccc(C)cc32)cc1	.	-66	.	?	/	.
CN(C)S(=O)(=O)c1ccc(Cl)c(NC(=O)C2CCN(S(=O)(=O)c3cccs3)CC2)c1	/	-66	/	/	/	?
O=C1N=C2C=CC=CC2c2ccccc21 (stereo not given)	/	/	/	/	.	/
O=Cc1ccc(CS)cc1	.	/	.	/	/	/
COc1ccc2c(c1)cc1c(=O)n(CC(=O)NCCCc3ccccc3)nc(C)n12	.	.	.	/	.	.
O=C(NCCCc1ccccc1)c1c(O)nc2sccn2c1=O	.	-64	.	.	.	.
O=C(Nc1nc2ccc(F)cc2s1)c1ccc([N+](=O)[O-])o1	10µM	?	?	/	/	.
COc1ccc2cc([S+]([O-])Cc3ncc(C)c(OC)c3C)nc2c1	/	/	/	.	.	/
CCCCCCCNC1=CC(=O)CC(c2ccccc2)C1 (stereo not given)	/	-88	/	?	?	.
COc1ccccc1C(=O)Nc1ccnn1C1CCN(C(=O)c2ccoc2)CC1	.	.	.	.	.	.
CN(C(=O)c1cccc(NC(=O)Cc2ccc(NC(=O)C3CCCN(C(=O)CCc4ccccc4)C3)cc2)c1)C1CCCC1 (stereo not given)	?	-72	16µM	/	/	?
CCCc1nc2ccc(NC(=O)c3ccccc3OC)cn2n1	/	.	/	/	/	/
O=C(COC(=O)c1c2c(nc3ccccc13)/C(=C\c1ccco1)CC2)NC1CCCC1	.	.	.	.	?	.
Cc1ccccc1-c1ccc(CN2CCc3nnc(CNC(=O)c4ccccn4)n3CC2)cc1	.	/	.	/	/	.
c1ccc(-c2cnc(-c3cccnc3)o2)cc1	.	.	.	.	?	.
COc1ccccc1[C@H]1/C(=C(\O)c2ccc(C)cc2)C(=O)C(=O)N1CCN1CCOCC1	/	/	/	/	.	/
Cc1cc2c(c(=O)o1)[C@@]1(C(=O)N(C)c3ccc([N+](=O)[O-])cc31)C1=C(CCCC1=O)O2	/	.	/	/	/	/
CCOC(=O)CSc1nc(-c2ccc(F)cc2)cc(C(F)(F)F)c1C#N	.	.	.	.	.	31.6µM
NC(N)=NCCC[C@H](NC(=O)[C@@H](N)Cc1ccc(O)cc1)C(=O)O	.[3.33 µM]	/	.[3.33 µM]	/	/	.[6.7 µM]
CCN(CC)CCCN(c1ccccc1)C1Cc2ccccc2C1	/	.	/	?	6.5µM	/
COc1ccc(-n2c(=O)c3c4c(sc3n(Cc3ccc(C(C)(C)C)cc3)c2=O)CCC4)c(OC)c1	.	?	.	?	?	.
CO[C@@H]1c2ccccc2[C@H]2C(C(=O)O)c3c(n(C)c4ccccc34)[C@H]2[C@H]1C (stereo not given in full)	/	/	/	/	.	/
SMILES	VACV Venus inh	HCMV antiviral	Vaccinia mCherry	LASV entry inh	MARV entry inh	FMDV inh
COc1ccc(CCNC(=O)C2CC(=O)N(c3ccc(C)cc3)C2)cc1OC (stereo not given)	.	.	.	.	.	.
CC(=O)Oc1ccc(N(C(C)=O)S(=O)(=O)c2ccc3ccccc3c2)cc1	/	-71	/	/	/	.
CCN(CC)C(=O)CSc1nc(-c2ccccc2)cc(-c2ccc(OC)cc2)c1C#N	.	-64.7	.	.	.	.
O=C(O)[C@@H]1C[C@H]1[C@@H](NP(=O)(c1ccccc1)c1ccccc1)c1ccccc1	.	-99	.	.	.	.
COc1ccc2cc(S(=O)(=O)N3CCCCC3)ccc2c1S(=O)(=O)N1CCCCC1	.	-72	.	.	?	?
CC(C)c1ccc(Nc2cc3c(cn2)ncn3CC2CC2)cc1	/	.	/	/	/	/
N#CC(C#N)=C1C=CC=CN1/C(=C\c1ccco1)C(=O)c1ccc(Br)cc1	?	-97	?	?	6.3µM	10µM
O=C(CSc1nc2ccccc2[nH]1)Nc1c(F)cccc1F	.	-85	.	?	.	.
COc1ccccc1C(=O)Nc1nnc(S(=O)(=O)N(C)c2ccc(Cl)cc2)s1	.	.	.	.	/	.
O=C1NC(=NCc2ccccc2)S/C1=C/c1ccc(O)cc1	?	-62	?	?	?	.
COc1cc(OC)c(N(C)C(=O)CSc2c3c(nc4ccc(Cl)cc24)CCCC3)cc1Cl	.	.	.	?	.	.
CC(=O)c1cc(-c2ccccc2)n(CCC(=O)Nc2ccc(C)cc2C)c1C	.	.	.	.	/	.
CCCc1ccc(Oc2c(-c3ccc(O)c(C)c3O)n[nH]c2C)cc1	/	.	/	?	?	.
CC[C@H](C)[C@H]1CNC(=O)C(=O)N1CC1CCN(CC(C)C)CC1	/	.	/	/	/	/
COc1nonc1NC(=O)CSc1nc2ccccc2[nH]1	.	-64	.	.	.	.
COc1ccc(CN2Cc3cnnn3-c3ccccc3C2C#N)cc1 (stereo not given)	.	-110	?	/	/	25µM
Fc1ccc(Nc2cccc3nccnc23)cc1	.	-64	.	.	?	.
Cc1ccc(-c2nc3sc(C(N)=O)c(N)c3c3c2CCCC3)cc1	?	.	?	?	?	.
O=C(Nc1nc2cc3c(cc2s1)OCCO3)C1=COCCO1	/	+	/	/	/	4µM
COc1ccc(Cn2c(O)cc(=O)[nH]c2=O)cc1	.	-88	.	.	.	.
COc1ccc(CN2c3ccccc3C(=O)CS2(=O)=O)cc1OC	/	.	/	/	/	/
S=C(NCCc1ccccc1)Nc1ccc(Nc2ccccc2)cc1	.	.	.	?	?	.
N[C@H](C(=O)O)[C@@H]1C[C@@H]1C(=O)O	/	/	/	/	.	.
O=C(Nc1nnc(S(=O)(=O)N2CCCc3ccccc32)s1)c1ccccc1Cl	.	.	.	.	/	.
S=C(NCCc1ccccc1)Nc1cnc2ccccc2c1	/	-63	/	/	/	.
COc1ccccc1CC(=O)Nc1ccc2nc(Nc3cccc(Cl)c3)cc(C)c2c1	.	?	.	3.2µM	/	.
C/C1=C/CCCc2cc(OS(=O)(=O)C(F)(F)F)ccc2OCC1	/	.	/	/	/	/
